# Measured values as given in the supplement of paper PMC8728848.
# The sample as a whole holds a higher share of the strongest signals than the screen did.
# Experiments:
# Experiment in all cases: glycan array binding signal (z-score within array); higher = stronger binding
# Conditions in all cases: glycan notation: IUPAC condensed, linker removed
# [1] = molecular target: Fuc(a1-2)Gal(b1-3)GalNAc(a1-3)[Fuc(a1-2)]Gal(b1-4)GlcNAc
# Procedure, shortened: (§1)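 Glycan array data were curated from 3228 arrays in the Consortium for Functional Glycomics database and kept only where the protein sequence was available. Glycan names were converted to IUPAC-condensed notation, and columns mapping to the same glycan were averaged. The binding signal is a within-array Z-score, averaged across arrays of the same protein sequence at different concentrations or buffers and across linkers. Negative Z-scores can be read as non-binding.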
# [2] = molecular target: Fuc(a1-2)Gal(b1-3)GlcNAc(b1-3)Gal(b1-4)Glc
# Procedure, shortened: as §1
# [3] = molecular target: Fuc(a1-2)Gal(b1-3)[Fuc(a1-4)]GlcNAc(b1-3)[Gal(b1-4)GlcNAc(b1-6)]Gal(b1-4)Glc
# Procedure, shortened: as §1
# [4] = molecular target: Fuc(a1-2)[Gal(a1-3)]Gal(b1-3)GlcNAc(b1-2)Man(a1-3)[Fuc(a1-2)[Gal(a1-3)]Gal(b1-3)GlcNAc(b1-2)Man(a1-6)]Man(b1-4)GlcNAc(b1-4)GlcNAc
# Procedure, shortened: as §1
# [5] = molecular target: Fuc(a1-2)[Gal(a1-3)]Gal(b1-3)GlcNAc(b1-2)Man(a1-3)[Fuc(a1-2)[Gal(a1-3)]Gal(b1-3)GlcNAc(b1-2)Man(a1-6)]Man(b1-4)GlcNAc(b1-4)[Fuc(a1-6)]GlcNAc
# Procedure, shortened: as §1
# [6] = molecular target: Fuc(a1-2)[Gal(a1-3)]Gal(b1-3)GlcNAc(b1-3)GalNAc
# Procedure, shortened: as §1
# [7] = molecular target: Fuc(a1-2)[Gal(a1-3)]Gal(b1-4)GlcNAc(b1-2)Man
# Procedure, shortened: as §1
# [8] = molecular target: Fuc(a1-2)[Gal(a1-3)]Gal(b1-4)GlcNAc(b1-2)Man(a1-3)[Fuc(a1-2)[Gal(a1-3)]Gal(b1-4)GlcNAc(b1-2)Man(a1-6)]Man(b1-4)GlcNAc(b1-4)GlcNAc
# Procedure, shortened: as §1
# [9] = molecular target: Fuc(a1-2)[Gal(a1-4)]Gal(b1-4)GlcNAc
# Procedure, shortened: as §1
# [10] = molecular target: Fuc(a1-2)[GalNAc(a1-3)]Gal(b1-3)GlcNAc(b1-2)Man(a1-3)[Fuc(a1-2)[GalNAc(a1-3)]Gal(b1-3)GlcNAc(b1-2)Man(a1-6)]Man(b1-4)GlcNAc(b1-4)GlcNAc
# Procedure, shortened: as §1
# [11] = molecular target: Fuc(a1-2)[GalNAc(a1-3)]Gal(b1-3)GlcNAc(b1-3)GalNAc
# Procedure, shortened: as §1
# [12] = molecular target: Fuc(a1-2)[GalNAc(a1-3)]Gal(b1-4)GlcNAc(b1-2)Man(a1-3)[Fuc(a1-2)[GalNAc(a1-3)]Gal(b1-4)GlcNAc(b1-2)Man(a1-6)]Man(b1-4)GlcNAc(b1-4)[Fuc(a1-6)]GlcNAc
# Procedure, shortened: as §1
# [13] = molecular target: Fuc(a1-2)[GalNAc(a1-3)]Gal(b1-4)GlcNAc(b1-3)GalNAc
# Procedure, shortened: as §1
# [14] = molecular target: Fuc(a1-2)[GalNAc(b1-3)]Gal
# Procedure, shortened: as §1
# [15] = molecular target: Fuc(a1-3)[Gal(b1-4)]GlcNAc(b1-4)Gal(b1-4)[Fuc(a1-3)]GlcNAc(b1-4)Gal(b1-4)[Fuc(a1-3)]GlcNAc
# Procedure, shortened: as §1
# [16] = molecular target: Fuc(a1-3)[GalNAc(b1-4)]GlcNAc
# Procedure, shortened: as §1
# [17] = molecular target: Gal(a1-3)Gal(b1-3)[Fuc(a1-4)]GlcNAc(b1-2)Man(a1-3)[Gal(a1-3)Gal(b1-3)[Fuc(a1-4)]GlcNAc(b1-2)Man(a1-6)]Man(b1-4)GlcNAc(b1-4)GlcNAc
# Procedure, shortened: as §1
# [18] = molecular target: Gal(a1-3)Gal(b1-4)GlcNAc
# Procedure, shortened: as §1
# [19] = molecular target: Gal(a1-3)Gal(b1-4)GlcNAc(b1-6)GalNAc
# Procedure, shortened: as §1
# [20] = molecular target: Gal(b1-3)GlcNAc(b1-3)Gal(b1-4)GlcNAc(b1-2)Man(a1-3)[Gal(b1-3)GlcNAc(b1-3)Gal(b1-4)GlcNAc(b1-2)Man(a1-6)]Man(b1-4)GlcNAc(b1-4)GlcNAc
# Procedure, shortened: as §1
# [21] = molecular target: Gal(b1-3)[Fuc(a1-4)]GlcNAc(b1-3)Gal(b1-3)[Fuc(a1-4)]GlcNAc
# Procedure, shortened: as §1
# [22] = molecular target: Gal(b1-3)[Fuc(a1-4)]GlcNAc(b1-3)Gal(b1-4)GlcNAc
# Procedure, shortened: as §1
# [23] = molecular target: Gal(b1-4)Glc
# Procedure, shortened: as §1
# [24] = molecular target: Gal(b1-4)GlcNAc(b1-3)Gal(b1-4)GlcNAc(b1-3)Gal(b1-4)GlcNAc
# Procedure, shortened: as §1
# [25] = molecular target: Gal(b1-4)GlcNAc(b1-3)Gal(b1-4)GlcNAc(b1-3)Gal(b1-4)GlcNAc(b1-3)Gal(b1-4)GlcNAc(b1-3)Gal(b1-4)GlcNAc(b1-2)Man(a1-3)[Gal(b1-4)GlcNAc(b1-3)Gal(b1-4)GlcNAc(b1-3)Gal(b1-4)GlcNAc(b1-3)Gal(b1-4)GlcNAc(b1-3)Gal(b1-4)GlcNAc(b1-2)Man(a1-6)]Man(b1-4)GlcNAc(b1-4)[Fuc(a1-6)]GlcNAc
# Procedure, shortened: as §1
# [26] = molecular target: Gal(b1-4)GlcNAc(b1-3)Gal(b1-4)GlcNAc(b1-3)GalNAc
# Procedure, shortened: as §1
# [27] = molecular target: Gal(b1-4)GlcNAc(b1-3)Gal(b1-4)GlcNAc(b1-3)[Gal(b1-4)GlcNAc(b1-3)Gal(b1-4)GlcNAc(b1-6)]GalNAc
# Procedure, shortened: as §1
# [28] = molecular target: Gal3S(b1-4)GlcNAc6S
# Procedure, shortened: as §1
binder,measurement,setting,value
KISKRILTGKK [NK11 (Sus scrofa)],glycan array binding signal (z-score),[1],-0.539
same,glycan array binding signal (z-score),[2],0.203
same,glycan array binding signal (z-score),[3],-0.767
same,glycan array binding signal (z-score),[4],-0.23
same,glycan array binding signal (z-score),[5],-0.614
same,glycan array binding signal (z-score),[6],0.052
same,glycan array binding signal (z-score),[7],-0.085
same,glycan array binding signal (z-score),[8],0.702
same,glycan array binding signal (z-score),[9],0.014
same,glycan array binding signal (z-score),[10],-0.032
same,glycan array binding signal (z-score),[11],0.052
same,glycan array binding signal (z-score),[12],0.421
same,glycan array binding signal (z-score),[13],-1.25
same,glycan array binding signal (z-score),[14],-0.608
same,glycan array binding signal (z-score),[15],-0.886
same,glycan array binding signal (z-score),[16],-0.401
same,glycan array binding signal (z-score),[17],-0.06
same,glycan array binding signal (z-score),[18],-0.302
same,glycan array binding signal (z-score),[19],-0.147
same,glycan array binding signal (z-score),[20],-0.818
same,glycan array binding signal (z-score),[21],-0.425
same,glycan array binding signal (z-score),[22],3.41
same,glycan array binding signal (z-score),[23],-0.144
same,glycan array binding signal (z-score),[24],-0.612
same,glycan array binding signal (z-score),[25],-0.483
same,glycan array binding signal (z-score),[26],2.91
same,glycan array binding signal (z-score),[27],3.55
same,glycan array binding signal (z-score),[28],3.4
